{
  "source": "PubChem BioAssay (EPA / NIEHS)",
  "note": "Inconclusive results are not listed. Calls of active or inactive are those of the source. How the source made its calls: active means hit-call score of the fitted dose curve at least 0.9, where 1 is the maximum; inconclusive means response in the unintended direction; inactive means score below 0.9.",
  "data": [
    {"test_system": "not listed separately", "test": "ATG_M_06_XSP2: Attagene TRANS-FACTORIAL Multi-Species (XSP2) HepG2 Assay for M06 Transcription Factor (Internal Marker) (AID 2283811);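 further: internal background marker reporter mRNA measured by RT-PCR and capillary electrophoresis; hits are increases in signal above the DMSO baseline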", "how_it_was_run": "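Internal-marker reporter transcript, quantified by RT-PCR, 6-FAM labelling, HpaI digestion and capillary electrophoresis, 24 hours after dosing transfected HepG2 cells with 3 nM 6-alpha-fluorotestosterone and 1.5 nM norgestrel present; DMSO baseline.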", "values": [
      {"compound": "COP(=S)(OC)Oc1nc(Cl)c(Cl)cc1Cl", "outcome": "inactive"},
      {"compound": "CCCCNC(=O)OCC#CI", "outcome": "inactive"},
      {"compound": "COC(=O)N(OC)c1ccccc1COc1ccn(-c2ccc(Cl)cc2)n1", "outcome": "inactive"},
      {"compound": "CCCN(CCC)c1c([N+](=O)[O-])cc(S(N)(=O)=O)cc1[N+](=O)[O-]", "outcome": "inactive"},
      {"compound": "CCCCC(CC)COC(=O)c1ccccc1C(=O)OCC(CC)CCCC", "note": "(configuration not stated)", "outcome": "inactive"},
      {"compound": "C#CCOS(=O)OC1CCCCC1Oc1ccc(C(C)(C)C)cc1", "note": "(configuration not stated)", "outcome": "inactive"},
      {"compound": "CCOP(=S)(OCC)SCn1c(=O)oc2cc(Cl)ccc21", "outcome": "inactive"},
      {"compound": "CO/C=C(/C(=O)OC)c1ccccc1Oc1cc(Oc2ccccc2C#N)ncn1", "outcome": "inactive"},
      {"compound": "C=CC1(C)OC(=O)N(c2cc(Cl)cc(Cl)c2)C1=O", "note": "(configuration not stated)", "outcome": "inactive"},
      {"compound": "COc1ccc(C(c2ccc(OC)cc2)C(Cl)(Cl)Cl)cc1", "outcome": "inactive"},
      {"compound": "CCCC1COC(Cn2cncn2)(c2ccc(Cl)cc2Cl)O1", "note": "(configuration not stated)", "outcome": "inactive"},
      {"compound": "CC(C)Oc1cc(-n2nc(C(C)(C)C)oc2=O)c(Cl)cc1Cl", "outcome": "inactive"},
      {"compound": "OC(c1ccc(Cl)cc1)(c1cncnc1)c1ccccc1Cl", "note": "(configuration not stated)", "outcome": "inactive"},
      {"compound": "CC(C)(C)c1ccc(CSc2cnn(C(C)(C)C)c(=O)c2Cl)cc1", "outcome": "inactive"}
    ]},
    {"test_system": "turtle Estrogen Receptor (ERa), gene 101933533", "test": "ATG_trERa_XSP2: Attagene TRANS-FACTORIAL Multi-Species (XSP2) HepG2 Assay for turtle Estrogen Receptor (ERa) (AID 2283812);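 further: actives raise reporter signal above DMSO so AC50 reflects agonist activity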", "how_it_was_run": "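Readout is reporter mRNA quantified by RT-PCR with capillary electrophoresis after 24 h compound exposure, increase relative to DMSO. Uses transiently transfected human HepG2 liver cells carrying a chimeric turtle ERa-Gal4 receptor driving GAL4-UAS reporters.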", "values": [
      {"compound": "COP(=S)(OC)Oc1nc(Cl)c(Cl)cc1Cl", "AC50": "55.8 µM (active)"},
      {"compound": "COC(=O)N(OC)c1ccccc1COc1ccn(-c2ccc(Cl)cc2)n1", "outcome": "inactive"},
      {"compound": "CCCN(CCC)c1c([N+](=O)[O-])cc(S(N)(=O)=O)cc1[N+](=O)[O-]", "outcome": "inactive"},
      {"compound": "C#CCOS(=O)OC1CCCCC1Oc1ccc(C(C)(C)C)cc1", "note": "(configuration not stated)", "outcome": "inactive"},
      {"compound": "CCOP(=S)(OCC)SCn1c(=O)oc2cc(Cl)ccc21", "outcome": "inactive"},
      {"compound": "CO/C=C(/C(=O)OC)c1ccccc1Oc1cc(Oc2ccccc2C#N)ncn1", "outcome": "inactive"},
      {"compound": "C=CC1(C)OC(=O)N(c2cc(Cl)cc(Cl)c2)C1=O", "note": "(configuration not stated)", "outcome": "inactive"},
      {"compound": "COc1ccc(C(c2ccc(OC)cc2)C(Cl)(Cl)Cl)cc1", "AC50": "8.99 µM (active)"},
      {"compound": "CCCC1COC(Cn2cncn2)(c2ccc(Cl)cc2Cl)O1", "note": "(configuration not stated)", "AC50": "64.2 µM (active)"},
      {"compound": "CC(C)Oc1cc(-n2nc(C(C)(C)C)oc2=O)c(Cl)cc1Cl", "AC50": "100 µM (active)"},
      {"compound": "CCCCOC(=O)c1ccccc1C(=O)OCCCC", "AC50": "42.3 µM (active)"},
      {"compound": "OC(c1ccc(Cl)cc1)(c1cncnc1)c1ccccc1Cl", "note": "(configuration not stated)", "AC50": "1.49 µM (active)"},
      {"compound": "CC(C)(C)c1ccc(CSc2cnn(C(C)(C)C)c(=O)c2Cl)cc1", "outcome": "inactive"}
    ]}
  ]
}
